# Results as given in the supplement of paper PMC10681739.
# Columns and labels:
# ETS1 [1] = biological target: T1, ETS1 (UniProt P14921); experiment: ETS1 binding intensity (PBM fluorescence), ETS1 alone (arbitrary fluorescence units); higher = stronger binding; details: ETS1 concentration 1 nM; RUNX1 concentration 0 nM
# T1 sequence: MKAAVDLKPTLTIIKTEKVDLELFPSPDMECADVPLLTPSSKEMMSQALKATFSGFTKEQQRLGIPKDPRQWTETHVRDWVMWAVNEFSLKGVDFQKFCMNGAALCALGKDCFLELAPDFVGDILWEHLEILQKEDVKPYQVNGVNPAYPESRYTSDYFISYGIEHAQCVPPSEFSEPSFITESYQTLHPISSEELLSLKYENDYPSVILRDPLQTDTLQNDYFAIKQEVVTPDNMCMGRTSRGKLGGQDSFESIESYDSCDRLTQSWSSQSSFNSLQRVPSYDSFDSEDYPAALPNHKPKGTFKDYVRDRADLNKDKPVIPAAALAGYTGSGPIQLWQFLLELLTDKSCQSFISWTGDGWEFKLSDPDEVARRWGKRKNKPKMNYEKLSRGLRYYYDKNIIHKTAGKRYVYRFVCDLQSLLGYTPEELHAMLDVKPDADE
# ETS1 [2] = biological target: T1, ETS1; experiment: ETS1 binding intensity (PBM fluorescence) in presence of RUNX1, normalised to ETS1-only experiment (arbitrary fluorescence units); higher = stronger binding; details: ETS1 concentration 1 nM; RUNX1 concentration 25 nM
Sequence,ETS1 binding intensity (ETS1 [1]),ETS1 binding intensity (ETS1 [2])
ACCACCCCCCGTTTCCTCCGAAGTGGTTGGTGCCTT,590,494
CTCGGAGCGGAACTACTAGGGTGGTTTCTCCTGAGG,464,336
CAGCCCTAGCGAGTTTCCTGCGGGGAAGGGCATTCC,537,480
AGCAGATTTGCTGCAGGAAACCACCGAGTCTCACGG,1130,1490
CTGAAGGCTGGGGAGGAAGTGACCGCCCTCATATGC,2120,2330
GCAGGACTCCAGGAAGCCCGCGCAGCCGCAAAAAGC,597,1350
TCGGAACGGAAGGGAGGCACGAAACCGCGAGTGGAG,607,1840
GGCCTTCTGCCTACATCCTGCGGCGCCCGCGACCCG,679,593
TCACCCTCTCACTTCCTGCGGGTCCCAGGCTCAGGC,896,790
ACGCCGCGCATCCGCGCTTTACGGCGGCCGCAAAAT,405,563
ATGTAAACAAGGATGTGAGTTCTGCGGCCACACTCT,448,763
GCGTTTCCCCCTTGGGGTTATAGCAACCACCTCCTC,479,358
CCTCCTCTTCCTCCCCACTCTGCACATGCGGCTGGG,520,344
GGCTTGATTGAACGAGGATGTGGTTCTTGGGTGGGA,686,1770
GCAAAGATACATCCTTCTCCCCACAGACTAAGTTTC,490,412
AGAATTACCAGGAAGCCGAGCGCTGCGGGCTAGCGG,518,631
GGCGGCCTCAACTTCCGCGGTGGGACTCCGGAGCAG,503,445
GCTATCGAGCTTCCTGCAGCGGTGGCCACCCGAGCA,482,418
TGGTTAAGCAGTGCAGGATGTGGGCTGCACTGCTAA,2590,3930
TATCACGTTTCCTGCTGCTGCACCGCGACCTCAGCT,513,492
GGCCGGAAAGGGTCTTGAGAGGAGGTGGTTGCCTTA,633,519
CGAGTCAGGAAATCACAGCTCTGCGGGTGGGCTCCT,458,623
ATGACTTAGCAACATCCTGACAACCACTACATTGTC,476,420
TGAGCCCCAGCAAGGGGAAGTGGTTAACCCAGGGTC,709,1960
CTTCTCGCGGAAGCGGCACAAGCCGCAGTACAGCGC,301,495

Sequence,ETS1 binding intensity (ETS1 [1]),ETS1 binding intensity (ETS1 [2])
TTTGCACACATCCTGGCCTCCGCCTGACCACCTCCT,483,586
CTTGCTCCCCACTTCCTACCACATTCAATGCCCGGA,523,558
CTGGGGCTGAGGGAGGGATGTGGTGGGGCCCAGGCT,411,521
CCATTCCCGGGCTTCCGCGGTGTCCCCACCCCCTAA,673,652
TAACCCGGAGCGGAAGGATCCCGCAGCGTGTGCGTA,681,797
CTCTGAAGGAAGTGATGTTAGACGGCTGTGGGTGGT,545,785
GGCGGAACTTGTGCGTACGCTGGAAAACCGCTGGGG,385,545
TTTAAGGGCGGAAAGGCTTTAGCCGCAAAATGGCTT,547,2380
TTTCCTACAGAAGGATGTGGTTGGTGGGTTTGGTTT,619,3210
CTAGTTTCCTGTGGCTGCTATGACAAATGACCACAG,403,474
TGTTGCACATGTTCAGGATGTGGTAGACAGCTTTCA,1410,3040
AGAGGAAGTAAATTCTAACAGTGGAAACCACAGATT,647,2290
ATGCCAAGGGACTTCCCTCCACAACCGCCCCCAGCT,642,529
TTGGTGGCTTCCTGCCCAGGAGACCACACCCAGCTT,540,486
CTTTCGCTTCCTTTCCCCGCCTCTTAGTCCCGCAGA,464,363
TCCCCTGTCTTCCGGAGGCTGCGGCGCAGCGGCGCA,403,519
ACTCCGCCCCTTCCGCCTGGCGGTTCCACTTCTCGG,480,456
ATTCTGCATCCTGTGCTCTTTCCATGAGACCACAAA,448,754
AGCCAGGAAATCCGCACCTACACAGCCCAACCACAG,582,435
GTCGTCAGCGTCTTCCTGTCAGCGGTCGGCAGAGCC,706,562
CCAGGCGTTTCCGGGTTCCCGCGGTCCCGTCCCCCA,1340,1330
CTTCCATCCAGGAAGCTTGTGGTGCAACAGCAGTGT,840,1100
TTCTTAGCAGAGGAAGCTGTTTGCGGGGAAAAAGGG,1120,2200
TGAATATTCTTCCGCACGTACCCACATGGCTCACTT,486,337
